Most compounds without a hit are left out; they make up all but 27% or so of the library.
CYP2C9 inhib: blockers of cytochrome P450 2C9 activity – biochemical, luminescence, ADME assay, primary screen; CYP2C9 Supersomes, luciferin-H conversion; inhibition, % at 5 µM; 96,000 tested, 20% active; AID 777, 2007;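 active means blocking of liver enzyme CYP2C9 beyond about 50% at 5 µM, limit read from the data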
CYP2C9 act: human CYP2C9 activators, primary screen, biochemical, luminescence | 96,000 tested, 1.4% active | activation factor at 5 µM | recombinant CYP2C9, luciferin-H conversion; stronger effect = higher value; factor 1 = untreated enzyme, 0 = blocked;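 active means activation factor of 2 or more for CYP2C9 at a 5 µM dose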;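 further: 0 = sulfaphenazole-blocked wells and 1 = vehicle-only wells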
CYP2C19 inhib: blockers of cytochrome P450 2C19 activity – biochemical, luminescence, ADME assay, primary screen | 96,000 tested, 21% active | inhibition, % at 5 µM | P33261 | CYP2C19 Supersomes, luciferin-H EGE luminescence, 30 min | AID 778, 2007;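 active means CYP2C19 inhibition above a set limit at 5 µM in the primary screen, cut at about 50% in these data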;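 further: plate controls were negative control wells for no effect and 2.5 mM tranylcypromine positive control for full effect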
Target sequence (P33261 whole entry, looked up): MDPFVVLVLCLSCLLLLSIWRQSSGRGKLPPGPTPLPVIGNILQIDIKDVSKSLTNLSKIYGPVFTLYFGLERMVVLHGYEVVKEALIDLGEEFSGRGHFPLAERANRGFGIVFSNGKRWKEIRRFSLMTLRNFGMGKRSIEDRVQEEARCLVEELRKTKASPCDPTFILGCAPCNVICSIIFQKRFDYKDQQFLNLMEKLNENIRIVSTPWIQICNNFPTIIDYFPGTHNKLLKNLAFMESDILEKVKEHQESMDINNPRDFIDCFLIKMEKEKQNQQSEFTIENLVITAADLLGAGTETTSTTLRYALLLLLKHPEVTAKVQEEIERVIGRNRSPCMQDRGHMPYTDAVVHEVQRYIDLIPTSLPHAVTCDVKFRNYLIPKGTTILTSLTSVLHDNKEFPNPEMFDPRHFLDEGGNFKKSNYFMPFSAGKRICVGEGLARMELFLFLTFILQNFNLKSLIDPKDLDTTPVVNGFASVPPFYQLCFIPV
Cav32 inh: Cav3.2 calcium influx blockers – cell-based, Fluo-4 calcium fluorescence, FDSS, MLSMR library, primary screen; Cav3.2-expressing cells; stronger effect = lower value; B-score at 10 µM; 100,000 tested, 4% active; Voltage-dependent T-type calcium channel subunit alpha-1H (Homo sapiens), O95180;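 active means single-dose well whose peak fluorescence ratio is a statistical outlier from its plate by either plate-standardised score or position-corrected B-score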
CYP2C19 act: human CYP2C19 activators, primary screen, biochemical, luminescence; Cytochrome P450 2C19 (Homo sapiens), P33261; recombinant CYP2C19, luciferin-H EGE luminescence; stronger effect = higher value; 0 = fully inhibited enzyme, 1 = untreated enzyme; activation factor at 5 µM; 96,000 tested, under 10 active; AID 1025, 2008;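 active means activation factor of at least 2 at 5 µM in the primary screen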;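 further: 0 = wells with 2.5 mM tranylcypromine and 1 = vehicle-only wells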
An asterisk follows results filed as active; nt = no result shown.

SMILES	CYP2C9 inhib	CYP2C9 act	CYP2C19 inhib	Cav32 inh	CYP2C19 act
CN(C)c1ccc(CN2CC=C(c3ccc(F)cc3)CC2)cc1	-7	1.1	62*	-0.045	0.4
CCC1(CCc2ccncc2)C(=O)NC(=O)NC1=O	42	0.6	4	-0.011	1
CC(=O)c1c(C)n(CCCOC(C)C)c2ccc(O)cc12	55*	0.4	62*	0.65	0.4
CSCCC(N=Cc1c(O)n(-c2ccc(F)cc2)c(=O)[nH]c1=O)C(=O)OC(C)(C)C (stereo unspecified)	0	1	-12	nt	1.1
O=c1c2ccccc2nc(-c2ccc(-c3ccccc3)cc2)n1-c1ccncc1	26	0.7	-3	-0.97	1
Cc1ccc(C(=O)C2(C)N(O)C(C)C(c3cccs3)=[N+]2[O-])cc1 (stereo unspecified)	56*	0.4	30	0.76	0.7
O=c1cccc2n1CC1CC2CN(Cc2c(F)cccc2Cl)C1 (stereo unspecified)	55*	0.4	99*	0.15	0
C#CCN(C)[C@H](C)Cc1ccccc1	nt	nt	nt	-1.8	nt
COc1ccc(CN2CCN(c3ccccc3F)CC2)cc1O	8	0.9	74*	-0.24	0.3
O=c1c2ccccc2nc(CSc2ncnc3nc[nH]c23)n1-c1ccc(Cl)c(Cl)c1	44	0.6	28	1.1	0.7
CC(C)C(=O)c1cn(Cc2ccccc2C#N)c2ccccc12	49	0.5	60*	-5.6*	0.4
O=C(Cc1ccccc1)N1CCN(C2CCCC2)CC1	-19	1.2	-8	0.24	1.1
Cc1ccc(N)c(C(=O)c2ccccc2)c1	3	1	85*	-0.26	0.2
COc1cc(C2SCC(=O)Nc3c2c(=O)[nH]n3C2CCCCCC2)cc(OC)c1OC (stereo unspecified)	16	0.8	7	0.13	0.9
CCC(C)N1C(=O)NC(=O)C2(Cc3c(ccc4ccccc34)N(C)C2)C1=O (stereo unspecified)	28	0.7	41	-3.3	0.6
O=C1NC(=O)C(CCc2ccncc2)(Cc2ccc3c(c2)OCO3)C(=O)N1CCc1ccccc1 (stereo unspecified)	90*	0.1	99*	-0.61	0
CCOC(=O)[C@@]1(C#N)C(c2ccc(Cl)c(Cl)c2)[C@H](C(N)=O)N2C=C(C(C)=O)C=C[C@H]21 (stereo partly specified)	3	1	19	-2.1	0.8
Cc1ccc(NC(=O)CN2C(=O)CN=C(c3ccccc3)c3cc(Cl)ccc32)cc1	80*	0.2	90*	-6.7*	0.1
CN(C)c1ccc(NC(=O)CN2C(=O)CN=C(c3ccccc3)c3ccccc32)cc1	1	1	65*	-5*	0.3
CCOc1cc(-c2nc3c(C)cccn3c2NCC2CCCO2)ccc1O (stereo unspecified)	12	0.9	28	-0.46	0.7
CCC(=O)N1N=C2C3CCN(CC3)C2C1c1ccccc1 (stereo unspecified)	-14	1.1	-1	0.3	1
CCC(C)(C)n1nnnc1CN1CCC(n2c(C)nc3cc(C(F)(F)F)ccc32)CC1	nt	nt	nt	4*	nt
CCOCCCNC(=O)CN1C2CCC1CC(O)(c1ccc(OC)cc1)C2 (stereo unspecified)	-6	1.1	2	0.65	1
O=C(CN1CC(c2ccccc2)CC1=O)Nc1ccccc1 (stereo unspecified)	nt	nt	nt	-0.15	nt
Cc1c2cnn(CC(=O)N3CCC4(CC3)OCCO4)c(=O)c2c(C)n1Cc1ccc(F)cc1	21	0.8	53*	0.59	0.5
SMILES	CYP2C9 inhib	CYP2C9 act	CYP2C19 inhib	Cav32 inh	CYP2C19 act
C=COCCn1c(C)c(C(=O)OCC)c2cc(O)ccc21	71*	0.3	85*	0.77	0.1
Cc1cc(C)n2nc(SC(C)C(=O)N3CCC4(CC3)OCCO4)nc2n1 (stereo unspecified)	11	0.9	2	-1.5	1
Cc1ccc2cccc(OC(=O)N(C)c3ccccc3)c2n1	28	0.7	90*	-1.8	0.1
C/C(=N\NC(=O)c1ccncc1)c1c(O)[nH]c(=O)[nH]c1=O	nt	nt	nt	1.9	nt
C(#CCN1CCOCC1)COC/C=C/c1ccccc1	-1	1	45	0.93	0.6
Cc1ccccc1-c1nc(CS(=O)CC(=O)N2CCC3(CC2)OCCO3)c(C)o1 (stereo unspecified)	2	1	15	0.46	0.9
